The panel holds about 83,000 compounds, 20% with a hit somewhere; the sample as a whole holds those more often.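 Assay: single dose, 48 h. Readout: percent growth (0 = no net growth; negative = cell death). Active: <10.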 Active and inactive are the calls of the source.
These compounds were tested on SF-539 CNS (assay: NCI-60 one-dose screen, 48 h (100 = growth as untreated, 0 = no growth, -100 = all killed)). Settings: 10 µM.

Structure (SMILES) | growth
Cc1nc2ccccc2c2nnc(SCC(=O)N(Cc3ccccc3)c3ccccc3)n12 | 99.2% (inactive)
CC1=C(/C=C/C(C)=C/C=C/C(C)=C/CO)C(C)(C)CCC1 | 105% (inactive)
CC(=O)Nc1cccc(Cl)c1C | 107% (inactive)
COc1cc([C@@H]2c3cc4c(cc3[C@H](O)[C@H]3COC(=O)[C@H]23)OCO4)cc(OC)c1OC | 5.77% (active)
CC1CCC(C(=O)O)N1 (stereo not given) | 95% (inactive)

Each compound was assayed on UACC-257 melanoma in the same assay as above. Settings: 10 µM.

Structure (SMILES) | growth
COCCCC/C(=N\OCCN)c1ccc(C(F)(F)F)cc1 | 106% (inactive)
Cc1ccccc1N=C(c1ccccc1)C1C(=O)c2ccccc2C1=O | 96% (inactive)
O=C(O)C(c1ccccc1)C(O)c1ccccc1 (stereo not given) | 85.7% (inactive)
CC(C)(C)c1cc(O)c(C(C)(C)C)cc1O | 85.6% (inactive)
O=C(CCNNC(=O)c1ccncc1)NCc1ccccc1 | 110% (inactive)
CCCNc1ccc(C2=NCCCN2)cc1 | 99.8% (inactive)
O=[N+]([O-])c1ccc(O)c(S(=O)(=O)O)c1 | 99.3% (inactive)
O=C(O)c1cccc([N+](=O)[O-])c1O | 107% (inactive)
C/C=C/CC(C)C(O)C1C(=O)NC(CC)C(=O)N(C)CC(=O)N(C)C(CC(C)C)C(=O)NC(C(C)C)C(=O)N(C)C(CC(C)C)C(=O)NC(C)C(=O)NC(C)C(=O)N(C)C(CC(C)C)C(=O)N(C)C(CC(C)C)C(=O)N(C)C(C(C)C)C(=O)N1C (stereo not given) | 1.79% (active)
O=[N+]([O-])c1ccc(N=Nc2ccccc2)cc1 | 108% (inactive)
O=C(CC(=O)c1ccccc1O)c1ccccc1 | 95.7% (inactive)
CCn1c(=O)n(C)c2c(=O)n(C)c(=O)n(C)c21 | 99% (inactive)
CCCCCCCCCCCCCCCCC1CC(=O)OC1=O (stereo not given) | 104% (inactive)
O=C1c2ccccc2C(=O)N1OCc1ccccc1 | 122% (inactive)
C[C@@H](c1ccccc1)[C@@H](C(=O)O)c1ccccc1 | 98.8% (inactive)
Nc1ccc(CC(=O)O)c(N)c1 | 101% (inactive)
CN(C)c1ccc(CNC(C(=O)c2ccccc2)c2ccccc2)cc1 (stereo not given) | 94.9% (inactive)
CC(C)COC(=O)COC(=O)OCCOCCOC(=O)OCC(=O)OCC(C)C | 103% (inactive)

Structure (SMILES) | growth
S=C(Nc1ccccc1)N1CCCCC1 | 95.9% (inactive)
O=C(O)CCCc1ccccc1 | 104% (inactive)
COc1cc(OC)c2ccc(=O)oc2c1 | 98.1% (inactive)
Cc1cc(=O)[nH]c(NN=C2CCCC2)n1 | 125% (inactive)
Nc1ccc(C(=O)c2ccc(N)c(Br)c2)cc1Br | 67.1% (inactive)
CCCC(=O)c1cc(C)ccc1OC | 112% (inactive)
O=C(N/N=C/c1ccccc1O)Nc1nn[nH]n1 | 104% (inactive)
CCOC(=O)/C(C#N)=C/c1cccc(C)c1 | 104% (inactive)
c1ccc(/C(=N\N=C(/c2ccccc2)c2cccs2)c2cccs2)cc1 | 106% (inactive)
Nc1ccccc1C(=O)Nc1ccc(Cl)cc1Cl | 86.5% (inactive)
CC1=CC(=O)c2ccccc2C1=O | 104% (inactive)
COC(=O)Nc1nc2ccc(C(=O)c3cccs3)cc2[nH]1 | 56% (inactive)
CCOC(=O)C(C#N)Cc1ccccc1 (stereo not given) | 117% (inactive)
Cc1nc2ccccc2c2nnc(SCC(=O)N(Cc3ccccc3)c3ccccc3)n12 | 92.8% (inactive)
CC1=C(/C=C/C(C)=C/C=C/C(C)=C/CO)C(C)(C)CCC1 | 99.9% (inactive)
CC(=O)Nc1cccc(Cl)c1C | 84.9% (inactive)
COc1cc([C@@H]2c3cc4c(cc3[C@H](O)[C@H]3COC(=O)[C@H]23)OCO4)cc(OC)c1OC | 53.2% (inactive)
CC1CCC(C(=O)O)N1 (stereo not given) | 103% (inactive)

Each compound was assayed on M14 melanoma in the same assay as above. Settings: 10 µM.

Structure (SMILES) | growth
COCCCC/C(=N\OCCN)c1ccc(C(F)(F)F)cc1 | 109% (inactive)
Cc1ccccc1N=C(c1ccccc1)C1C(=O)c2ccccc2C1=O | 78% (inactive)
O=C(O)C(c1ccccc1)C(O)c1ccccc1 (stereo not given) | 104% (inactive)
CC(C)(C)c1cc(O)c(C(C)(C)C)cc1O | 103% (inactive)
O=C(CCNNC(=O)c1ccncc1)NCc1ccccc1 | 103% (inactive)
CCCNc1ccc(C2=NCCCN2)cc1 | 96.1% (inactive)
O=[N+]([O-])c1ccc(O)c(S(=O)(=O)O)c1 | 109% (inactive)
O=C(O)c1cccc([N+](=O)[O-])c1O | 94.1% (inactive)
C/C=C/CC(C)C(O)C1C(=O)NC(CC)C(=O)N(C)CC(=O)N(C)C(CC(C)C)C(=O)NC(C(C)C)C(=O)N(C)C(CC(C)C)C(=O)NC(C)C(=O)NC(C)C(=O)N(C)C(CC(C)C)C(=O)N(C)C(CC(C)C)C(=O)N(C)C(C(C)C)C(=O)N1C (stereo not given) | 4.21% (active)
O=[N+]([O-])c1ccc(N=Nc2ccccc2)cc1 | 102% (inactive)
O=C(CC(=O)c1ccccc1O)c1ccccc1 | 97.4% (inactive)
CCn1c(=O)n(C)c2c(=O)n(C)c(=O)n(C)c21 | 101% (inactive)
O=C1c2ccccc2C(=O)N1OCc1ccccc1 | 108% (inactive)
C[C@@H](c1ccccc1)[C@@H](C(=O)O)c1ccccc1 | 101% (inactive)
CC(=O)C1CCCCC1 | 106% (inactive)
Nc1ccc(CC(=O)O)c(N)c1 | 100% (inactive)
CN(C)c1ccc(CNC(C(=O)c2ccccc2)c2ccccc2)cc1 (stereo not given) | 114% (inactive)

Structure (SMILES) | growth
S=C(Nc1ccccc1)N1CCCCC1 | 97.3% (inactive)
O=C(O)CCCc1ccccc1 | 101% (inactive)
COc1cc(OC)c2ccc(=O)oc2c1 | 115% (inactive)
Cc1cc(=O)[nH]c(NN=C2CCCC2)n1 | 112% (inactive)
Nc1ccc(NC(=O)c2cccc(N)c2)cc1 | 104% (inactive)
O=C(N/N=C/c1ccccc1O)Nc1nn[nH]n1 | 103% (inactive)
CCOC(=O)/C(C#N)=C/c1cccc(C)c1 | 97.4% (inactive)
c1ccc(/C(=N\N=C(/c2ccccc2)c2cccs2)c2cccs2)cc1 | 101% (inactive)
Nc1ccccc1C(=O)Nc1ccc(Cl)cc1Cl | 94.7% (inactive)
CC1=CC(=O)c2ccccc2C1=O | 107% (inactive)
COC(=O)Nc1nc2ccc(C(=O)c3cccs3)cc2[nH]1 | 3.53% (active)
CCOC(=O)C(C#N)Cc1ccccc1 (stereo not given) | 108% (inactive)
Cc1nc2ccccc2c2nnc(SCC(=O)N(Cc3ccccc3)c3ccccc3)n12 | 119% (inactive)
CC1=C(/C=C/C(C)=C/C=C/C(C)=C/CO)C(C)(C)CCC1 | 104% (inactive)
CC(=O)Nc1cccc(Cl)c1C | 108% (inactive)
COc1cc([C@@H]2c3cc4c(cc3[C@H](O)[C@H]3COC(=O)[C@H]23)OCO4)cc(OC)c1OC | 6.41% (active)
CC1CCC(C(=O)O)N1 (stereo not given) | 102% (inactive)

From PubChem BioAssay (NCI)
